Holding throughout (test): DAPPL (digital affinity profiling via proximity ligation, sequencing); 10 mM Tris-HCl pH 7.5, 50 mM NaCl, 1 mM DTT, 4% glycerol, room temperature, 30 min; GST-TFs on glutathione beads, 16-mer random dsDNA library, 0.1% formaldehyde crosslink after washing; high values mean tight binding
Assay [1] concerns the target T1, FEV (Homo sapiens, UniProt Q99581 1-238).
T1 sequence: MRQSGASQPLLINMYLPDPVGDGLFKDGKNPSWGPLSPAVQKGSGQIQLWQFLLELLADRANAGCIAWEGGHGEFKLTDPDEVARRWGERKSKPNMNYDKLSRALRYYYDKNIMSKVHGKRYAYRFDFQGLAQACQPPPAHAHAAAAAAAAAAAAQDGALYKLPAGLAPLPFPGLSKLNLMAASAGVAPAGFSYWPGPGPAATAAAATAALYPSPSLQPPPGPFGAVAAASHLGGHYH
The note with it: protein: recombinant; tags: N-terminal GST; dsDNA, one strand shown. The gist of the method: (§1)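 Each value of binding signal is a hexamer's read frequency for a factor divided by the same hexamer's frequency in the tag-only sample. Barcoded, bead-captured GST fusions of human transcription factors made in yeast were pooled with that sample and incubated with 200 nmole of a random double-stranded 16-mer DNA library in Tris/NaCl/DTT/glycerol buffer at room temperature for 30 min. Washing, 0.1% formaldehyde crosslinking, proximity ligation, PCR and Illumina NextSeq500 sequencing followed.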

For assay [2], the target named is ETV5 (Homo sapiens, UniProt P41161 1-510). To be noted: protein: recombinant; tags: N-terminal GST; dsDNA, one strand shown. A digest of the protocol:
as §1

The target of assay [3] is HSF1 (Homo sapiens, UniProt Q00613 1-529). To be noted: protein: recombinant; tags: N-terminal GST; chain copies: 3; dsDNA, one strand shown. The gist of the method:
as §1

For assay [4], the target named is T2, SPIC (Homo sapiens, UniProt Q8N5J4 1-248).
T2 sequence: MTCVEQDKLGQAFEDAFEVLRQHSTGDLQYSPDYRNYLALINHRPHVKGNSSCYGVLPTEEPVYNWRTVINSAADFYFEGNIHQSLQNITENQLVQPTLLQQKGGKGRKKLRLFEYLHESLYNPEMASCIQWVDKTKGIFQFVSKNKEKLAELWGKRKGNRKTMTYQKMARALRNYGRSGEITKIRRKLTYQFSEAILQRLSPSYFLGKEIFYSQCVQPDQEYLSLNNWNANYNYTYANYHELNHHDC
The note with it: protein: recombinant; tags: N-terminal GST; dsDNA, one strand shown. The gist of the method: as §1

The target in assay [5] is ELF4 (Homo sapiens, UniProt Q99607 1-663). To be noted: protein: recombinant; tags: N-terminal GST; dsDNA, one strand shown. A digest of the protocol: as §1
The target of assay [6] is T3, ELK4 (Homo sapiens, UniProt P28324-2 1-405).
T3 sequence: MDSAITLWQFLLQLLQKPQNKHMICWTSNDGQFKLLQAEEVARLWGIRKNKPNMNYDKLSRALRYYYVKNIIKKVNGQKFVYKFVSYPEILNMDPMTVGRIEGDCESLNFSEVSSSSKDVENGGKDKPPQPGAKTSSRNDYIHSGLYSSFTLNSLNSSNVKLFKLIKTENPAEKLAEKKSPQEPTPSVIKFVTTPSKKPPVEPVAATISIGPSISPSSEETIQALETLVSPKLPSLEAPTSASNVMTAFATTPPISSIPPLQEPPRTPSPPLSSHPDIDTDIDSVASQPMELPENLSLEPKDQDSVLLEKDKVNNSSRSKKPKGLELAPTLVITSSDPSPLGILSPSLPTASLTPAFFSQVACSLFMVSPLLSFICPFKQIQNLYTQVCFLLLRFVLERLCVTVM
The note with it: protein: recombinant; tags: N-terminal GST; dsDNA, one strand shown. A digest of the protocol: as §1

Assay [7] addresses T4, ETV2 (Homo sapiens, UniProt O00321 1-342).
T4 sequence: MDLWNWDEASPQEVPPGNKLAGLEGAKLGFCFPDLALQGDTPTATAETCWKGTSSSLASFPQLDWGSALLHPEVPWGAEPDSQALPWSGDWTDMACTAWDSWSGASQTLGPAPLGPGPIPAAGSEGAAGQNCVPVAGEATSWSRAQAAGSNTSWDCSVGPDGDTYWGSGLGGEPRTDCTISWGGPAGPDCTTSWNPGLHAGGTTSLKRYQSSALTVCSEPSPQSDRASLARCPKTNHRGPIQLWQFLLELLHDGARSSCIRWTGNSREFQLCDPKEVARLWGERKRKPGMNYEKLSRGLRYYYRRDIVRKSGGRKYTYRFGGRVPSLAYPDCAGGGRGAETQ
To be noted: protein: recombinant; tags: N-terminal GST; dsDNA, one strand shown. A digest of the protocol: as §1

Assay [8] addresses T5, ELF3 (Homo sapiens, UniProt P78545 1-371).
T5 sequence: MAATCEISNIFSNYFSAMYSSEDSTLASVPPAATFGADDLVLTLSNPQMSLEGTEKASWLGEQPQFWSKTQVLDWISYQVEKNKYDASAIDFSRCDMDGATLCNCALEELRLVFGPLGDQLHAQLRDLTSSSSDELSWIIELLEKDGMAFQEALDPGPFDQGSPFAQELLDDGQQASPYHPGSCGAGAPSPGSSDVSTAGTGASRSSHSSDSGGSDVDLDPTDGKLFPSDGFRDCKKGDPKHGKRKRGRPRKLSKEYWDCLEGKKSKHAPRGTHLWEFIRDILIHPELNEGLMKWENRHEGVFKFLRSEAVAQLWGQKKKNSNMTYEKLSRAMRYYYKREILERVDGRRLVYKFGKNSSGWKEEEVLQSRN
To be noted: protein: recombinant; tags: N-terminal GST; dsDNA, one strand shown. A digest of the protocol:
as §1

For assay [9], the target named is CRX (Homo sapiens, UniProt O43186 1-299). To be noted: protein: recombinant; tags: N-terminal GST; dsDNA, one strand shown. The gist of the method:
as §1

Assay [10] has as its target ETV1 (Homo sapiens, UniProt P50549 1-477). To be noted: protein: recombinant; tags: N-terminal GST; dsDNA, one strand shown. The gist of the method:
as §1

Assay [11] deals with T6, ERF (Homo sapiens, UniProt P50548 1-548).
T6 sequence: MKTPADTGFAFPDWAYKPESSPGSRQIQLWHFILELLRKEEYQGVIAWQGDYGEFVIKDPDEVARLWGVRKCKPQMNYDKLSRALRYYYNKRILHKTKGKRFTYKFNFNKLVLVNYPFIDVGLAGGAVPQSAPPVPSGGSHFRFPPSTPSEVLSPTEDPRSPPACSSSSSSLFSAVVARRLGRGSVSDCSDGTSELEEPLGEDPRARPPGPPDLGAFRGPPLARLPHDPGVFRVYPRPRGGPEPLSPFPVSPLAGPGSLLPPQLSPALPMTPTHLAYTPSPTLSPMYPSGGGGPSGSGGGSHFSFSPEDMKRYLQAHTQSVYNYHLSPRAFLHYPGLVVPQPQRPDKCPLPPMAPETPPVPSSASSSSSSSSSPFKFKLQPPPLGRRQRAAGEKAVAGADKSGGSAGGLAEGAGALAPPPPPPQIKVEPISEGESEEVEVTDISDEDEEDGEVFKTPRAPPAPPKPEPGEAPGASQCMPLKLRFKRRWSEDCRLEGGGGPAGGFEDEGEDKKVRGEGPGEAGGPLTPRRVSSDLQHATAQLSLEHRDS
The note with it: protein: recombinant; tags: N-terminal GST; dsDNA, one strand shown. A digest of the protocol:
as §1

Assay [12] deals with T7, ETV3L (Homo sapiens, UniProt Q6ZN32 1-361).
T7 sequence: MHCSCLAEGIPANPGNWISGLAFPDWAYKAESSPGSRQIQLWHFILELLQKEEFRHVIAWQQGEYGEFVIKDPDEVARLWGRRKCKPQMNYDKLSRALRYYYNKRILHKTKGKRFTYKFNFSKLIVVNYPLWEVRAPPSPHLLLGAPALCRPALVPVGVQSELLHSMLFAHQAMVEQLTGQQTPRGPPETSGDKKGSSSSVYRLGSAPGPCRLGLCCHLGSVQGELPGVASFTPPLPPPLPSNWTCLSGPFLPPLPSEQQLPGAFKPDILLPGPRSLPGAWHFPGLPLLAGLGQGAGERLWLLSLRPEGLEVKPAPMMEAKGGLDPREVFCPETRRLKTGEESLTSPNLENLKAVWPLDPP
To be noted: protein: recombinant; tags: N-terminal GST; dsDNA, one strand shown. A digest of the protocol: as §1

For assay [13], the target named is T8, ETS2 (Homo sapiens, UniProt P15036 1-469).
T8 sequence: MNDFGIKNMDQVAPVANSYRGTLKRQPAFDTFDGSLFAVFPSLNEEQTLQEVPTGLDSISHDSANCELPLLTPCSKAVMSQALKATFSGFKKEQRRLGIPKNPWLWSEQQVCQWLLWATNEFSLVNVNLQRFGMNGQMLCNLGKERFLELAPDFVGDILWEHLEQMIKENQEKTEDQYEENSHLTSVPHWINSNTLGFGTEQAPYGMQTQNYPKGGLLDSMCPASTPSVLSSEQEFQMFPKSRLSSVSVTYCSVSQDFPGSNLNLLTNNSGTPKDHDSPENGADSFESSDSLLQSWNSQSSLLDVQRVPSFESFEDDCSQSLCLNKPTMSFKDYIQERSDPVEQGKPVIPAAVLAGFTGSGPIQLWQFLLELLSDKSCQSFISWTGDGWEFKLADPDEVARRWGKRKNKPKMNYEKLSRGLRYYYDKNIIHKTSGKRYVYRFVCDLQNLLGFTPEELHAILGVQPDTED
The note with it: protein: recombinant; tags: N-terminal GST; dsDNA, one strand shown. The gist of the method:
as §1

For assay [14], the target named is T9, SPDEF (Homo sapiens, UniProt O95238 1-335).
T9 sequence: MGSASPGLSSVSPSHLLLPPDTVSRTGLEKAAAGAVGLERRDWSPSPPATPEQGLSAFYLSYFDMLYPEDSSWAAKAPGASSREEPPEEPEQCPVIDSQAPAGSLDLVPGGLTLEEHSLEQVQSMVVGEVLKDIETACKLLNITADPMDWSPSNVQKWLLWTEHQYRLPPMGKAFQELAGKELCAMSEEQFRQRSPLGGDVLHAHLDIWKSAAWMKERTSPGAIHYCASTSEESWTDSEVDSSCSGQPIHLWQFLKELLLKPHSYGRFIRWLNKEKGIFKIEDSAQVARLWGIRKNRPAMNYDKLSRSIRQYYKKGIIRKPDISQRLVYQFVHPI
The note with it: protein: recombinant; tags: N-terminal GST; dsDNA, one strand shown. A digest of the protocol: as §1

Assay [15] addresses T10, ETV7 (Homo sapiens, UniProt Q9Y603 1-341).
T10 sequence: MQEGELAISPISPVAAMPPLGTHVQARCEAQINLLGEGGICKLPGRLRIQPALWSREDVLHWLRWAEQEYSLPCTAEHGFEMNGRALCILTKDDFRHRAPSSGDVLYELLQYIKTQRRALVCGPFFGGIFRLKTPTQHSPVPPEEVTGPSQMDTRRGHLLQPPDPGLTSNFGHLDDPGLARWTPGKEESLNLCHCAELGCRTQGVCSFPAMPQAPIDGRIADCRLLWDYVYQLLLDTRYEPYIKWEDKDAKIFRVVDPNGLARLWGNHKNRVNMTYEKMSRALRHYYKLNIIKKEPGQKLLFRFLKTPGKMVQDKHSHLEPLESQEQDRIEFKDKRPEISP
The note with it: protein: recombinant; tags: N-terminal GST; dsDNA, one strand shown. The gist of the method: as §1

Assay [16] deals with T11, ELF5 (Homo sapiens, UniProt Q9UKW6-2 1-255).
T11 sequence: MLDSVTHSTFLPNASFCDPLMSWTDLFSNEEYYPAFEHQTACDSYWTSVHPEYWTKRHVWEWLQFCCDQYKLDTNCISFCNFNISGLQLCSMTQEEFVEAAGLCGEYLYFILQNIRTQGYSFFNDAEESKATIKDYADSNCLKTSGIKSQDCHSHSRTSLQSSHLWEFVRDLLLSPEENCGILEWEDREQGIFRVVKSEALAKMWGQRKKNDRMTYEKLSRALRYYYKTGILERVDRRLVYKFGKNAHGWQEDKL
The note with it: protein: recombinant; tags: N-terminal GST; dsDNA, one strand shown. A digest of the protocol:
as §1

For assay [17], the target named is T12, ETV3 (Homo sapiens, UniProt P41162-2 1-143).
T12 sequence: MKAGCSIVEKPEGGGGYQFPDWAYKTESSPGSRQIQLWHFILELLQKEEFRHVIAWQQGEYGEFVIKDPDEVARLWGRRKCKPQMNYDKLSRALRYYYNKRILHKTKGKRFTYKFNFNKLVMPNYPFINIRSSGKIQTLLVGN
To be noted: protein: recombinant; tags: N-terminal GST; dsDNA, one strand shown. A digest of the protocol:
as §1

The target of assay [18] is ETV6 (Homo sapiens, UniProt P41212 1-452). The note with it: protein: recombinant; tags: N-terminal GST; dsDNA, one strand shown. The gist of the method: as §1
Chain of ETV6 (P41212 whole entry): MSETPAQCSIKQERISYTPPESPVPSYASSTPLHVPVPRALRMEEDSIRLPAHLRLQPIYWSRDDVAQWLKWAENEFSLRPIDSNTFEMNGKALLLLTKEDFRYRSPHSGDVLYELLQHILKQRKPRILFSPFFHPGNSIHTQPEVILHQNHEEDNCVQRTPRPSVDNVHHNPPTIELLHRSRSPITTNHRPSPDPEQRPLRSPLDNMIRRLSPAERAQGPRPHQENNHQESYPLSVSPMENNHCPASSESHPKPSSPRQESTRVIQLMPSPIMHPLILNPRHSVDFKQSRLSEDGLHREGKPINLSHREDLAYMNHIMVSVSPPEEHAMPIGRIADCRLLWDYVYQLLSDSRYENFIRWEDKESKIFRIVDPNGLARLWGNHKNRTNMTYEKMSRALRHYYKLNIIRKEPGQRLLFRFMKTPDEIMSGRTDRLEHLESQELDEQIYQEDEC

Chain of ELF4 (Q99607 whole entry): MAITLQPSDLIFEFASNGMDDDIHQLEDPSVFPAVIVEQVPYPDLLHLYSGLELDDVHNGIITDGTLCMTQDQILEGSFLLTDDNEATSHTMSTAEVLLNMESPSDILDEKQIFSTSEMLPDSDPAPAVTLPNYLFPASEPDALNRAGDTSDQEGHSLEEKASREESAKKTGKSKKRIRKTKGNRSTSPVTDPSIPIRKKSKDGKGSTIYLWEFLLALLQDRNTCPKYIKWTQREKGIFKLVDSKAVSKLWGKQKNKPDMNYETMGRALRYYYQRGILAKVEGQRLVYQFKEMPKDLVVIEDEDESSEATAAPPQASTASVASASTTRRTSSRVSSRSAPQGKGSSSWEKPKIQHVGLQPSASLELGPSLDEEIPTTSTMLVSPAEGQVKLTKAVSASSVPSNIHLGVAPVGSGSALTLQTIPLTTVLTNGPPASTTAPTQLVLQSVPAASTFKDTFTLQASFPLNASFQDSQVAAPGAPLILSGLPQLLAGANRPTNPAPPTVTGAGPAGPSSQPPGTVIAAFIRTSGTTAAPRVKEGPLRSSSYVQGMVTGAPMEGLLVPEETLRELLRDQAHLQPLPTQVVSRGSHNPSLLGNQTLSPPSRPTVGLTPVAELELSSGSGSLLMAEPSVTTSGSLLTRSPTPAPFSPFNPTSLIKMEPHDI
Chain of HSF1 (Q00613 whole entry): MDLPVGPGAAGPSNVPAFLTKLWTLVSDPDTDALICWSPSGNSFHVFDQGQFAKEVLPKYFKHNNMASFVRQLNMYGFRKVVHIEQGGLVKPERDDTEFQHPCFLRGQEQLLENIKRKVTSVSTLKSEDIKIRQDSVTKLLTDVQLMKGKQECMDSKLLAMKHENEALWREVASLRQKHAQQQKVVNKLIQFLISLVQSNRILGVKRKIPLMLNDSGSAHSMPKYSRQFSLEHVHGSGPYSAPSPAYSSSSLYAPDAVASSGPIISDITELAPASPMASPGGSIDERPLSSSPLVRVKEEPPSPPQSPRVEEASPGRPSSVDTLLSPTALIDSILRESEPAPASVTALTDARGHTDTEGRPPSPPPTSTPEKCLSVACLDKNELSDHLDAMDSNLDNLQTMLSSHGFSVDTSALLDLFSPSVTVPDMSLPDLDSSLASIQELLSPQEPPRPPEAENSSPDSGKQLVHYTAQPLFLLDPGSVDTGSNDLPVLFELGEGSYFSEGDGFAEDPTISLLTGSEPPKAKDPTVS
Chain of CRX (O43186 whole entry): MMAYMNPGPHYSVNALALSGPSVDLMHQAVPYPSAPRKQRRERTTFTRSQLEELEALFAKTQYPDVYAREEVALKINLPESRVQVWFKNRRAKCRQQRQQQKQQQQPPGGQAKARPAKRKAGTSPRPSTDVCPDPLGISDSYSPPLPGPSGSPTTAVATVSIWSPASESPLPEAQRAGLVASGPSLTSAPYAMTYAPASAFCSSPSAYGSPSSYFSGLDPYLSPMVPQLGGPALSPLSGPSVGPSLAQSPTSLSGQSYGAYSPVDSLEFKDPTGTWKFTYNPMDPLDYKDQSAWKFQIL
Chain of ETV1 (P50549 whole entry): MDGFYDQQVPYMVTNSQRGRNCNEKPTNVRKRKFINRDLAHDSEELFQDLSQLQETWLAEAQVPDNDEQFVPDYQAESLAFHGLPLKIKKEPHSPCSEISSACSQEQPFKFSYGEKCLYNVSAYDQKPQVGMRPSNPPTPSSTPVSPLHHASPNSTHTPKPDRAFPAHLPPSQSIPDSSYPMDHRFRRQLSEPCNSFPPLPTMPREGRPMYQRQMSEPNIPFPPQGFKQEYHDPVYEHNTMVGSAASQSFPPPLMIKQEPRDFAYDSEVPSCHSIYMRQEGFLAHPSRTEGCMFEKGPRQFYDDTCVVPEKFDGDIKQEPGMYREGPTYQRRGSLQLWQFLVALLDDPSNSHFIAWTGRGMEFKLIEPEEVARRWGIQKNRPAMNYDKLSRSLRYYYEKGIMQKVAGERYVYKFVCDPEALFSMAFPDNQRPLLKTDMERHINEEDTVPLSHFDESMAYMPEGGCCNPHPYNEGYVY
Chain of ETV5 (P41161 whole entry): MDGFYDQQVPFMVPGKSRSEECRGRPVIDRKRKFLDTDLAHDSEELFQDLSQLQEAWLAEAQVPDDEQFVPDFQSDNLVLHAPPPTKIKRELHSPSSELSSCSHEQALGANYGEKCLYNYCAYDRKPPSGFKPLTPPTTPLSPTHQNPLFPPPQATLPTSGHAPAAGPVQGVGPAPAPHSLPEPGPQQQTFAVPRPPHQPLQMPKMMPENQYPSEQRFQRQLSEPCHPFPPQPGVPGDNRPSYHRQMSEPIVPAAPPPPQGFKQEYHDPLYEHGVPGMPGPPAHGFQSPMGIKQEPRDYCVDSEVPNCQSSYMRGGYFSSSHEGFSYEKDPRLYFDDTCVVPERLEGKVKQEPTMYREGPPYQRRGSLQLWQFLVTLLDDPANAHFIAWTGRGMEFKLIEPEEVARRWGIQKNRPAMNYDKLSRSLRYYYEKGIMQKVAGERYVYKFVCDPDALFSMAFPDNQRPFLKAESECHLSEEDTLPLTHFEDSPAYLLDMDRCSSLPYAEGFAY

On to TTCTCG, for which the binding signal in assay [1] was 1.35 fold enrichment (6-mer frequency, TF over GST control); in assay [2] it was 1.29 fold enrichment (6-mer frequency, TF over GST control); in assay [3], 4.96 fold enrichment (6-mer frequency, TF over GST control); in [4], 1.32 fold enrichment (6-mer frequency, TF over GST control); in assay [5], 1.51 fold enrichment (6-mer frequency, TF over GST control); in [6], 1.5 fold enrichment (6-mer frequency, TF over GST control). The binding signal in assay [7] is 1.4 fold enrichment (6-mer frequency, TF over GST control); in [8], 1.57 fold enrichment (6-mer frequency, TF over GST control); in assay [9], 2.17 fold enrichment (6-mer frequency, TF over GST control); in assay [10], 1.29 fold enrichment (6-mer frequency, TF over GST control); in [11] it was 1.27 fold enrichment (6-mer frequency, TF over GST control); in assay [12] it was 1.46 fold enrichment (6-mer frequency, TF over GST control). The binding signal was 1.45 fold enrichment (6-mer frequency, TF over GST control) in [13]; 1.34 fold enrichment (6-mer frequency, TF over GST control) in [14]; 1.48 fold enrichment (6-mer frequency, TF over GST control) in assay [15]; 1.47 fold enrichment (6-mer frequency, TF over GST control) in assay [16]; 1.27 fold enrichment (6-mer frequency, TF over GST control) in assay [17]; 1.36 fold enrichment (6-mer frequency, TF over GST control) in assay [18].

The record behind these values is article PMC7862700, “An all-to-all approach to the identification of sequence-specific readers for epigenetic DNA modifications on cytosine”.
